The results in this text go back to PubChem BioAssay.

The source made the active and inactive calls.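 How the source made its calls, unless noted: active means visually confirmed hit in the image check and inhibition above 20%; inconclusive means visually confirmed hit but inhibition not above 20%; inactive means no visual hit in the image check.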

Assay [1] can be described thus: inhibitors of TNFa-induced NFkB p65 translocation, primary screen, imaging, HUVEC, MLSMR starter and 10KST1 sets (AID 438;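 active means inhibition above 20% together with a positive visual image hit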;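 further: compound added about 3h40 before a 20 min TNFalpha stimulation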;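 on inhibition: signal is the nuclear over cytoplasmic p65 intensity ratio per well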). Conditions: HUVEC TNFa-induced p65 nuclear translocation; cell count: measured here: nuclei count (cytotoxicity indicator), at 2.08 µM unless noted; inhibition: at 2 µM, stronger effect = higher value unless noted.
Assay [2] is described as follows: endothelial E-selectin expression blockers – imaging, HUVEC, immunofluorescence, MLSMR starter and 10KST1 sets, primary screen (AID 487).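 On inhibition: signal is fraction of cell area covered by stained E-selectin grains.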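 On nuclei count: 100% = median nuclei count of all wells on the same plate.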 Conditions: HUVEC TNFalpha-induced E-selectin immunofluorescence imaging, at 2 µM; inhibition: stronger effect = higher value; nuclei count: measured here: cell number, toxicity.
The nature of assay [3]: Primary imaging screen for DUSP6 inhibitors that restore phospho-Erk in transfected HeLa cells, chemical complementation (AID 609;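 active means compounds giving at least 50% inhibition in the cell-based MKP-3 phosphatase rescue imaging test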;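 on inhibition: phospho-Erk level distribution per well compared with pooled transfected vehicle control wells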). The following applies: HeLa MKP-3 transfected, phospho-Erk imaging KS statistic, at 10 µM.
The target of assay [4] is Dual specificity protein phosphatase 6 (Homo sapiens) (UniProt Q16828). The description is as above. The following applies: HeLa MKP-3 transfected, phospho-Erk imaging KS statistic, at 10 µM, stronger effect = higher value.
Chain of Dual specificity protein phosphatase 6 (Homo sapiens) (Q16828 whole entry, looked up): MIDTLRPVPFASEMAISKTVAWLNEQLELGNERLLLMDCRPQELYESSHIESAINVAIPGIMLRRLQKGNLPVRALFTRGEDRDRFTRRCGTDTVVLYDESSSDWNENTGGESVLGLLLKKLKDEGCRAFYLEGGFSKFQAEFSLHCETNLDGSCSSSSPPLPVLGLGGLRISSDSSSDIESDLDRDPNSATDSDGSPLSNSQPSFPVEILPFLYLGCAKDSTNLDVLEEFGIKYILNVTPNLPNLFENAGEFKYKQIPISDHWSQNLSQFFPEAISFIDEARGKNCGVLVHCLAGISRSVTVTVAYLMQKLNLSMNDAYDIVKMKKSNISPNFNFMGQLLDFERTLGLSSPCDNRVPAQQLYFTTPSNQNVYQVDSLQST
In assay [5] the target is Voltage-gated potassium channel subunit beta-2 (Rattus norvegicus) (UniProt P62483). Put plainly: inhibitors of rat Kvbeta2 reductase activity – biochemical, NADPH fluorescence, primary screen (AID 622;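 active means fluorescence slope higher than the sample average by over 3 SD, cut at about -0.22 in these data, passing the limit was not always enough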;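 further: slope of raw intensity against log time taken from 70 to 1610 s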). The following applies: recombinant KvBeta, 4-cyanobenzaldehyde reduction, at 10 µM, stronger effect = higher value.
Chain of Voltage-gated potassium channel subunit beta-2 (Rattus norvegicus) (P62483 whole entry, looked up): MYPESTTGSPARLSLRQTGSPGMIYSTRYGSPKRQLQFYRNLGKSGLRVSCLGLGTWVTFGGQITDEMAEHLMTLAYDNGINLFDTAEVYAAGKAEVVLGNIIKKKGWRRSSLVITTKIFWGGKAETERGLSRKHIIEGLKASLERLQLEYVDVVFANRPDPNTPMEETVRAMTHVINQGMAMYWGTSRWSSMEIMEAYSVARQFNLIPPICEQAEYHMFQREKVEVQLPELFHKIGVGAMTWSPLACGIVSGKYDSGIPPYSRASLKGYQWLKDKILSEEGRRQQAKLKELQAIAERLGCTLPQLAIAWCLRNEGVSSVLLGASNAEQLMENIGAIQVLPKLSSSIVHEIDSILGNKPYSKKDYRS
The target is the same in assay [6]. Put plainly: enhancers of rat Kvbeta2 NADPH turnover – biochemical, NADPH fluorescence, primary screen (AID 623;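 active means NADPH fluorescence slope more negative than the mean of all samples by about 3 SD, 99.7% confidence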;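 further: fluorescence intensity change per second fitted from 20 to 320 s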). The following applies: Recombinant KvBeta, NADPH fluorescence decrease slope, 10 min; at 10 µM; stronger effect = lower value.
Assay [7] has as its target Alpha-2C adrenergic receptor (Homo sapiens) (UniProt P18825). Put plainly: compounds altering alpha2C-coupled GIRK flux – cell-based, HEK293 alpha2C/GIRK1/2, thallium flux, primary screen (AID 624;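 active means fluorescence slope after compound addition differing from the mean of all screened samples at 99.7% confidence, in either direction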;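 further: slope of fluorescence ratio to pre-addition baseline per second over 15 to 24 s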). The following applies: thallium flux BTC fluorescence, at 10 µM, actives lie on both sides.
A short description of assay [8]: inhibitors of larval lipid processing in zebrafish, primary screen, whole organism, PED6 fluorescence, gall bladder and intestine (AID 686;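 active means a full or partial loss of lipid-probe fluorescence in the fish gall bladder, intestine or both, judged by eye; inactive means no fluorescence loss, or compound toxic to the fish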;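 further: larvae 5 to 7 days old with five fish per well; signal comes from phospholipase A2 cleavage of quenched PED6 carried via bile; overnight exposure to compound and PED6 before scoring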). The following applies: Zebrafish larvae PED6 lipid processing, fluorescence scoring.
Assay [9] in a line: loss of swimming-algae plug formation – whole organism, Chlamydomonas reinhardtii, WT vs cilia-less mutant, absorbance, 96-well, primary screen (AID 463189;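 active means inhibition at or above 50% relative to wild type and mutant plate controls; inactive means inhibition below 50%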;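 further: 0% = wild type cc124 cells in DMSO and 100% = ciliumless bld1 mutant cells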). Conditions: Chlamydomonas reinhardtii gravitaxis, OD600 absorbance, 2 days; at 10 µM; stronger effect = higher value.
Where [10] appears, read: measured here: cell density z-score.
The mark [11] stands for this setting: measured here: nuclear c-Myc green intensity z-score.
The mark [12] stands for this setting: measured here: nuclear pErk red intensity z-score, stronger effect = higher value.

Chain of Alpha-2C adrenergic receptor (Homo sapiens) (P18825 whole entry, looked up): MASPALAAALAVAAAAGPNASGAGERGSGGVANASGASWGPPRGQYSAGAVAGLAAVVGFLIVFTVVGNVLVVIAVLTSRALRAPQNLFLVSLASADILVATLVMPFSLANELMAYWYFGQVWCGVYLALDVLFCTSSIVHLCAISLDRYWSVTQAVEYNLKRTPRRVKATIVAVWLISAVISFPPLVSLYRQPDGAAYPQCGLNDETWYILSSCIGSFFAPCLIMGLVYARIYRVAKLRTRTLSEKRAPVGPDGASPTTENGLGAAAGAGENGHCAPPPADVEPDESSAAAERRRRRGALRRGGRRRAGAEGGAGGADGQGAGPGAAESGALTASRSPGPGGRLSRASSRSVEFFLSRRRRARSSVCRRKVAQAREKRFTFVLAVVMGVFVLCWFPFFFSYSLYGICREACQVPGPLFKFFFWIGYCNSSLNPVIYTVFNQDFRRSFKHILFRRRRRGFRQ

`COc1cc2[nH]c(=O)n(-c3cccc(Cl)c3)c(=O)c2cc1OC` returned a cell count in assay [1] of 636. Moreover, the inhibition is -0.6% (inactive) in assay [1], -128% (inactive) in assay [2], -1.12% (inactive) in assay [4] and -6.85% (inactive) in [9]. Moreover, the nuclei count in [2] was 159%. The z-score in assay [3] (setting [10]) was 0.96; in [3] (setting [11]), -1.11; in assay [3] (setting [12]), 1.07. In assay [5], the fluorescence slope is -0.467 (inactive). Further, in assay [6], the NADPH fluorescence slope is -0.000203 (inactive). Also, the slope in [7] is 0.00492 (inactive). For the same compound, the result in assay [8] was inactive.
With `CNCCc1nc(N)n[nH]1`, in assay [1], the cell count was 570. Besides, the inhibition was -4.9% (inactive) in assay [1], -160% (inactive) in assay [2], 27.8% (inactive) in [4] and 24% (inactive) in assay [9]. This compound also showed a nuclei count in [2] of 139%. Moreover, the values for the z-score in assay [3] (setting [10]), in assay [3] (setting [11]) and in assay [3] (setting [12]) were 1.42, -0.447 and -0.807, respectively. For the same compound, the fluorescence slope in [5] was -0.507 (inactive). Besides, the NADPH fluorescence slope in assay [6] is -4.4e-05 (inactive). Also, the slope in assay [7] was 0.00445 (inactive). For the same compound, in [8], the result was inactive.
Consider `O=c1[nH]c(=O)n(Cc2ccco2)c(O)c1C=NCCN1CCOCC1`, for which, in assay [1], the cell count amounted to 680. Also, the inhibition is -12.4% (inactive) in [1], -84.8% (inactive) in assay [2], -8.95% (inactive) in assay [4] and -10.1% (inactive) in assay [9]. In addition, the nuclei count in assay [2] came to 179%. The z-score in assay [3] (setting [10]) was 0.97; in [3] (setting [11]) it was -1.61; in assay [3] (setting [12]), 0.194. In addition, the fluorescence slope in assay [5] is -0.384 (inactive). In [6], the NADPH fluorescence slope is -2.1e-05 (inactive). The slope in assay [7] is 0.00707 (inactive). Further, the compound was called inactive in assay [8].
Turning to `COc1cccc(-n2c(C)nc3ccccc3c2=O)c1`, the cell count in assay [1] amounted to 554. The inhibition in [1] was 7.1% (inactive); in assay [2] it was -57.2% (inactive); in [4], 7.73% (inactive); in assay [9], -5.87% (inactive). In assay [2], this compound showed a nuclei count of 161%. In addition, the z-score was 0.773 in assay [3] (setting [10]), 1.04 in assay [3] (setting [11]) and -1.15 in assay [3] (setting [12]). For the same compound, the fluorescence slope in assay [5] is -0.353 (inactive). In addition, in assay [6], the NADPH fluorescence slope is 2e-05 (inactive). For the same compound, in assay [7], the slope is 0.00545 (inactive). Moreover, the result in assay [8] was inactive.
In [1], `CCCCOCCCn1c(N)c(C(=O)OC(C)COC)c2nc3ccccc3nc21` (centres undefined) gave a cell count of 572. Further, the inhibition in [1] is -16.3% (inactive); in assay [2], -75.8% (inactive); in assay [4] it was 11.9% (inactive); in assay [9], 21% (inactive). Besides, the nuclei count in [2] stood at 146%. Further, the values for the z-score in assay [3] (setting [10]), in assay [3] (setting [11]) and in assay [3] (setting [12]) were 0.315, -0.916 and -1.54, respectively. Also, the fluorescence slope in assay [5] was -0.0435 (inactive). Further, in assay [6], the NADPH fluorescence slope was -1e-05 (inactive). Moreover, the slope in assay [7] was 0.00527 (inactive). In assay [8], the compound was called inactive.
In assay [1], `O=c1[nH]c(=O)n(CCc2ccccc2)c(O)c1C=NCCCn1ccnc1` registered a cell count of 364. The inhibition in assay [1] is -0.9% (inactive); in assay [2] it was -29% (inactive); in assay [4] it was -2.59% (inactive); in [9], 35.6% (inactive). The nuclei count in [2] was 94.5%. Further, the z-score in [3] (setting [10]) is -0.281; in assay [3] (setting [11]) it was -0.0547; in [3] (setting [12]), 0.509. For the same compound, the fluorescence slope in assay [5] was -0.581 (inactive). Besides, the NADPH fluorescence slope in assay [6] is 1.1e-06 (inactive). For the same compound, the slope in assay [7] was 0.00497 (inactive). Also, the result in [8] was inactive.
Regarding `CCOc1ccc(-n2c(O)c(C=Nc3ccc(N(CC)CC)cc3)c(=O)[nH]c2=O)cc1`, the cell count in assay [1] was 366. In addition, the inhibition is -4.7% (inactive) in assay [1], -63.9% (inactive) in [2], 14% (inactive) in assay [4] and -4.04% (inactive) in assay [9]. This compound gave a nuclei count in [2] of 138%. For the same compound, the z-score in assay [3] (setting [10]) is 0.258; in [3] (setting [11]) it was -1.14; in [3] (setting [12]) it was 0.567. The fluorescence slope in [5] was -0.361 (inactive). Further, the NADPH fluorescence slope in assay [6] was -0.000118 (inactive). In assay [7], the slope is -0.0068 (active). Moreover, the compound was classed as inactive in assay [8].
For the compound `CCCCCCn1c(O)c(C=NCCCn2ccnc2)c(=O)[nH]c1=O`, the cell count in assay [1] worked out at 654. Further, the inhibition is -20.1% (inactive) in assay [1], 13.9% (inactive) in assay [2], 2.71% (inactive) in assay [4] and 13.6% (inactive) in [9]. The compound also had a nuclei count in assay [2] of 134%. For the same compound, the figures for the z-score in [3] (setting [10]), in [3] (setting [11]) and in [3] (setting [12]) were 1.42, -1.88 and -0.817, respectively. Also, in assay [5], the fluorescence slope is -0.5 (inactive). Further, in assay [6], the NADPH fluorescence slope was -2e-06 (inactive). Further, in [7], the slope was 0.0065 (inactive). Further, the outcome in assay [8] was inactive.
`C=CCn1c(O)c(C=Nc2ccc(N(CC)CC)cc2)c(=O)[nH]c1=O` came in with a cell count in assay [1] of 321. The inhibition in assay [1] was 4.1% (inactive); in assay [2], -65.7% (inactive); in assay [4], -1.75% (inactive); in assay [9], 25.3% (inactive). Moreover, the nuclei count in assay [2] came out at 88.8%. Besides, the figures for the z-score in assay [3] (setting [10]), in assay [3] (setting [11]) and in assay [3] (setting [12]) were -1.25, 0.816 and -0.799, respectively. Moreover, the fluorescence slope in [5] is -0.321 (inactive). Moreover, in assay [6], the NADPH fluorescence slope is -6.9e-05 (inactive). Further, the slope in assay [7] was 0.00606 (inactive). Moreover, the call in assay [8] was inactive.
In the case of `O=c1c(C=NCCN2CCNCC2)c(O)n(C2CCCCC2)c(=O)n1C1CCCCC1`, in [1], the cell count was determined as 583. Moreover, the inhibition is -5.8% (inactive) in assay [1], -162% (inactive) in [2], 3.97% (inactive) in [4] and 2.5% (inactive) in assay [9]. In addition, in [2], the nuclei count was found to be 138%. In addition, the z-score amounted to 0.0473 in assay [3] (setting [10]), 0.939 in assay [3] (setting [11]) and 0.718 in assay [3] (setting [12]). In addition, in [5], the fluorescence slope was -0.516 (inactive). Moreover, the NADPH fluorescence slope in [6] was -3.1e-05 (inactive). In addition, in assay [7], the slope was 0.00535 (inactive). Further, the outcome in assay [8] was inactive.
`COc1ccc(Cn2c(O)c(C=NCCN3CCOCC3)c(=O)[nH]c2=O)cc1` returned a cell count in assay [1] of 587. Also, the inhibition in [1] was -0.9% (inactive); in [2] it was 36.9% (inactive); in assay [4], 19.3% (inactive); in assay [9], -7.73% (inactive). Further, in assay [2], the nuclei count is 166%. Besides, the z-score in [3] (setting [10]) was 0.642; in assay [3] (setting [11]), -0.606; in assay [3] (setting [12]), -0.227. For the same compound, the fluorescence slope in [5] is -0.342 (inactive). Besides, in assay [6], the NADPH fluorescence slope is -2.7e-06 (inactive). Also, in assay [7], the slope is 0.00514 (inactive). The compound was classed as inactive in [8].
With `COCC(C)OC(=O)c1c(N)n(Cc2ccco2)c2nc3ccccc3nc12` (centres undefined), the cell count in assay [1] was determined as 433. Also, the inhibition was -9.3% (inactive) in assay [1], -115% (inactive) in [2], -11.9% (inactive) in [4] and 7.25% (inactive) in assay [9]. In [2], this compound gave a nuclei count of 147%. Moreover, the figures for the z-score in [3] (setting [10]), in assay [3] (setting [11]) and in [3] (setting [12]) were -0.578, 0.931 and -0.00965, respectively. Moreover, the fluorescence slope in assay [5] was -0.0512 (inactive). The NADPH fluorescence slope in assay [6] is -2.8e-07 (inactive). For the same compound, in [7], the slope was 0.0047 (inactive). Further, the compound was called inactive in assay [8].
In the case of `CCOC(=O)[C@@]1(C#N)[C@@H]2C=CC(C(N)=O)=CN2[C@@H](C(N)=O)[C@@H]1c1cccc(Cl)c1`, the cell count in assay [1] was determined as 359. Besides, the inhibition in [1] was -11.1% (inactive); in assay [2], -137% (inactive); in [4] it was 11.4% (inactive); in [9], 24.1% (inactive). In addition, in assay [2], the nuclei count came out at 133%. Besides, the values for the z-score in assay [3] (setting [10]), in [3] (setting [11]) and in [3] (setting [12]) were 1.68, -1.47 and -0.2, respectively. Besides, the fluorescence slope in assay [5] is -0.368 (inactive). Moreover, in [6], the NADPH fluorescence slope was -1e-05 (inactive). For the same compound, in assay [7], the slope was 0.00498 (inactive). For the same compound, the call in assay [8] was inactive.

As a reminder, the inhibition is the relative decrease from the control value, in per cent.
